The values that follow come from PubChem BioAssay.

SMILES strings stand for the structures. For part of these data: Measured potencies and affinities stand elsewhere. Active and inactive are the calls of the source.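 How the source made its calls, unless noted: active means hit in primary screen, with calcium signal over 5 SD above buffer well mean in both duplicates; inactive means the rest.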

For experiment [1], the system named is TRPC4 beta (transient receptor potential cation channel C4), mouse. Description: activators of mouse TRPC4 channel, confirmation, cell-based, Fluo4 calcium, HEK293 TRPC4beta/mu-opioid, duplicates, 10 µM (AID 2426;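 active means fluorescence ratio normalized to control raised more than 50% in primary screen plus both repeat runs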;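 on activation: percent rise of integrated ratio over buffer wells lacking compound which define 0%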). The note with it: Fluo4 calcium fluorescence, at 10 µM; stronger effect = higher value.
Experiment [2] concerns transient receptor potential cation channel C4 beta (TRPC4), mouse. The experiment in a line: activators of mouse TRPC4 channel, confirmation, cell-based, second round, Fluo4, HEK293 TRPC4beta/mu-opioid, 1 µM (AID 2461;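 active means primary screen active and over 50% activation in each of two duplicate runs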). The note with it: Fluo4 calcium fluorescence, at 1 µM; stronger effect = higher value.
Experiment [3] has as its system TRPC4 (transient receptor potential cation channel C4 beta), mouse. The experiment in a line: positive allosteric modulators of mouse TRPC4, confirmation, cell-based, second round, Fluo-4, HEK293 TRPC4beta/mu-opioid, 1 µM (AID 2554;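 active means primary screen hit whose fluorescence ratio, in both repeats, exceeds the weak agonist control mean by 3 SD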). Particulars: DAMGO EC20, Fluo-4 calcium flux, at 1 µM; stronger effect = higher value. (A change in cytosolic calcium serves as a functional read-out for many receptors and channels.)

The subject of experiment [4] is TRPC4 beta (transient receptor potential cation channel C4), mouse. Description: positive allosteric modulators of mouse TRPC4, confirmation, cell-based, Fluo-4, HEK293 TRPC4beta/mu-opioid (AID 2555;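 active means primary screen hit whose calcium fluorescence ratio, in both repeats, exceeds the weak agonist control mean by 3 SD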). The note with it: DAMGO EC20, Fluo-4 calcium flux, at 10 µM; stronger effect = higher value.
In experiment [5] the target is Short transient receptor potential channel 4 (Mus musculus) (UniProt Q9QUQ5). The experiment in a line: inhibitors of mouse TRPC4 channel, confirmation, cell-based, Fluo4, HEK293 TRPC4beta/mu-opioid (AID 2636;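 active means calcium signal cut by more than 3 SD below the full-agonist control yet still positive, in both repeats and the earlier primary screen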). Particulars: DAMGO, Fluo4 calcium flux, at 10 µM; stronger effect = higher value.
The target is the same in experiment [6]. The experiment in a line: inhibitors of mouse TRPC4 channel, confirmation, cell-based, second round, Fluo4, HEK293 TRPC4beta/mu-opioid, 1 µM (AID 2637;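 active means calcium signal ratio cut to more than 3 SD under the fully stimulated control mean yet still positive, in both repeats and the primary screen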;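 on inhibition: percent of integrated ratio relative to wells lacking test compound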). The note with it: Fluo4 calcium flux, DAMGO, at 1 µM; stronger effect = higher value.
Experiment [7] shares this target. Description: TRPC4 positive allosteric modulators, dose response, cell-based, HEK293 TRPC4/mu-opioid, Fluo-4 calcium, EC20 DAMGO (AID 434941;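 active means earlier screen potentiator hit that boosts the TRPC4 ion channel at some dose, with a dose response; inactive means no potentiation, no dose response, or not a prior hit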;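 further: calcium entry triggered by an EC20 dose of DAMGO at the co-expressed mu-opioid receptor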).
The target in experiment [8] is Short transient receptor potential channel 6 (Mus musculus) (UniProt Q61143). Description: inhibition of mouse TRPC6 channel, confirmation, selectivity assay for TRPC4 inhibitor project, cell-based, HEK293, membrane potential dye, duplicate (AID 434948;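 active means active in primary screen and both duplicates, each dropping signal beyond three positive-control SD with fluorescence still positive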). Particulars: HEK293 TRPC6, membrane potential dye fluorescence, at 10 µM, stimulated with maximal-effect acetylcholine; stronger effect = higher value.

Experiment [9] has the same target. Description: activation of mouse TRPC6 channel, confirmation, selectivity assay for TRPC4 activator project, cell-based, HEK293, membrane potential dye, duplicate (AID 434950;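 active means membrane potential signal rise above negative control mean plus 3 SD in both duplicates, also active in the earlier TRPC4 screen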;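 on activation: 0% = buffer only wells and 100% = acetylcholine maximal-effect wells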). Particulars: HEK293 TRPC6, membrane potential fluorescence, at 10 µM; stronger effect = higher value.
The target is the same in experiment [10]. Description: TRPC6 potentiation by TRPC4 potentiator hits, confirmation, selectivity assay for TRPC4 potentiator project, HEK293 cells, membrane potential dye, duplicate (AID 434952;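 active means compound raising the membrane signal above positive-control mean plus 3 SD in both repeats, and a primary screen hit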). The note with it: HEK293 TRPC6, membrane potential dye fluorescence, at 10 µM, maximal acetylcholine added after compound; stronger effect = higher value.
The target of experiment [11] is Short transient receptor potential channel 4 (Mus musculus) (UniProt Q9QUQ5). Description: calcium flux activators in TRPC4/5HT1a cells, counter-screen for TRPC4 activator project, cell-based, second counter screen, HEK293 TRPC4/5HT1a, Fluo-4 (AID 434977;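 active means calcium signal rise above buffer-control mean plus 5 SD in both duplicates, and also a hit in the primary screen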;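 on activation: plate controls were assay buffer for no effect and maximal serotonin response for full effect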). Particulars: Fluo-4 calcium flux, at 10 µM; stronger effect = higher value.
The nature of experiment [12]: calcium flux inhibitors in TRPC4/5HT1a cells, confirmation, counter-screen for TRPC4 inhibitor project, cell-based, second counter screen, HEK293 TRPC4/5HT1a, Fluo-4 (AID 434978;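 active means primary screen active whose calcium signal fell more than 3 SD beyond the full-serotonin control mean in both duplicate plates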;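 on outcome: serotonin given first at submaximal then at maximal dose after compound preincubation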). The note with it: Fluo-4 calcium flux, at 10 µM, serotonin added to trigger calcium flux; stronger effect = higher value.
For experiment [13], the system named is TRPC4 (mouse), co-expressed with 5HT1a in HEK293. The experiment in a line: calcium flux potentiators in TRPC4/5HT1a cells, confirmation, counter-screen for TRPC4 potentiator project, cell-based, second counter screen, HEK293 TRPC4/5HT1a, Fluo-4 (AID 434979;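 active means signal rise over 3 SD above mean of control wells given weak agonist, in both repeats and first screen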). Particulars: Fluo-4 calcium flux, at 10 µM, serotonin added at its EC20 dose; stronger effect = higher value.
Experiment [14] is described as follows: calcium flux activation in mu-opioid HEK293 cells, confirmation, counter-screen for TRPC4 activator project, cell-based, HEK293 mu-opioid receptor line (AID 449723).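 Further: counter screen cells carry the mu-opioid receptor alone and lack TRPC4.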 Particulars: Fluo-4 calcium fluorescence, at 10 µM; stronger effect = higher value.
Experiment [15] can be described thus: calcium flux enhancement in mu-opioid HEK293 cells, confirmation, counter-screen for TRPC4 allosteric potentiator project, cell-based, HEK293 mu-opioid receptor line (AID 449724;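 active means calcium signal rise more than 3 SD above the low-dose agonist control mean, in both duplicate plates and the primary screen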;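 further: HEK293 cells carrying mu-opioid receptor only with no TRPC4 channel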). The note with it: Fluo-4 calcium flux, at 10 µM, compound added before EC20 DAMGO stimulus; stronger effect = higher value.

Sequence of Short transient receptor potential channel 4 (Mus musculus) (Q9QUQ5 whole entry, looked up): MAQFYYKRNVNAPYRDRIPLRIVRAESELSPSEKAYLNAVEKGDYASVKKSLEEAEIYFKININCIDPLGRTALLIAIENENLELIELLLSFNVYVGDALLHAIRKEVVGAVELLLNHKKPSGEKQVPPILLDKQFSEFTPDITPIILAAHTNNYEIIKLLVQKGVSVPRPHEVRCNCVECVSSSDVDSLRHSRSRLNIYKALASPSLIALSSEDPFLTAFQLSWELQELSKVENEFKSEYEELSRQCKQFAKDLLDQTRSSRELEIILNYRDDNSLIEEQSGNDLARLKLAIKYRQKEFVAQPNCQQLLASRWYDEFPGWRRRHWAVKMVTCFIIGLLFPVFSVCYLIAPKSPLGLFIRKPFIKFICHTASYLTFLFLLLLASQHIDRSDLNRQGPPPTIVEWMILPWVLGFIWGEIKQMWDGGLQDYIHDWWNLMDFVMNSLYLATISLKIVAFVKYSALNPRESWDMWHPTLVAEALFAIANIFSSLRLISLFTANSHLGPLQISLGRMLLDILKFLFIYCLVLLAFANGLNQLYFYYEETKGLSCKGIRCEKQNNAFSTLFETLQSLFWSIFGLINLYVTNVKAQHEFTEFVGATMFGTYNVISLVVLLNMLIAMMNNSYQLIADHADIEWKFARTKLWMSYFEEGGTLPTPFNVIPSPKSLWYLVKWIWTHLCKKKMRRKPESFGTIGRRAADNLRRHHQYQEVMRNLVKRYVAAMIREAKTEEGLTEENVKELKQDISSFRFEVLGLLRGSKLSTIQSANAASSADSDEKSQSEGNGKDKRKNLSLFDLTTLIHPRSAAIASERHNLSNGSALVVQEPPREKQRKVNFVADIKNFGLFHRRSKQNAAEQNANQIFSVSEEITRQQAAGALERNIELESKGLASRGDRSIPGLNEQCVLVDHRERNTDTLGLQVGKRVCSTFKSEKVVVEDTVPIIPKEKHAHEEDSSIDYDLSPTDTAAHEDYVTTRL
Sequence of Short transient receptor potential channel 6 (Mus musculus) (Q61143 whole entry, looked up): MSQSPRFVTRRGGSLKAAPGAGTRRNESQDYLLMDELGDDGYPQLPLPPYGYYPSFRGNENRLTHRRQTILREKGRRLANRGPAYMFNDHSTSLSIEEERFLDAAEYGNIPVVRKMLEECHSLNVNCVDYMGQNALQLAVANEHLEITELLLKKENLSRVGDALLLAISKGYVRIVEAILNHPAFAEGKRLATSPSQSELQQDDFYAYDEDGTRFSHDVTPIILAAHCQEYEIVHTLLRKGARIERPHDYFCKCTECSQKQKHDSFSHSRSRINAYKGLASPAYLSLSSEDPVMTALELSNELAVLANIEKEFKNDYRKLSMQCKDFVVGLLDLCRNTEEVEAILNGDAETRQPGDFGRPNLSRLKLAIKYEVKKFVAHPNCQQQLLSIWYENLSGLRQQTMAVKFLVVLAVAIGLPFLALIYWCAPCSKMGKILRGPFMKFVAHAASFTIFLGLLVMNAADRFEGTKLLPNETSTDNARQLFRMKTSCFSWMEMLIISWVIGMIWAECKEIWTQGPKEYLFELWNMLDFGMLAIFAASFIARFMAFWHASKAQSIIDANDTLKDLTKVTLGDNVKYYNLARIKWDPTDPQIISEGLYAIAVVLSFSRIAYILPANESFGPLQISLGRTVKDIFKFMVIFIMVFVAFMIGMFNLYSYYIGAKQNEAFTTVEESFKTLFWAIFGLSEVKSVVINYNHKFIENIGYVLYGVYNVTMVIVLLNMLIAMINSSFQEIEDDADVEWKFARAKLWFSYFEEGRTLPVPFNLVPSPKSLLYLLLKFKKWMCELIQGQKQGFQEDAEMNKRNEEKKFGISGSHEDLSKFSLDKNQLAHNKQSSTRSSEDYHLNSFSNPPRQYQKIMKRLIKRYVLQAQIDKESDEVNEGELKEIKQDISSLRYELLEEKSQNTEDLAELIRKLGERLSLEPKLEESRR

Consider `CC(NCc1cc(Br)ccc1OCC(=O)NCc1ccccc1)c1ccccc1` (stereo not given), for which the outcome in experiment [1], in experiment [2], in experiment [3], in experiment [4], in experiment [6] and in experiment [7] was inactive. Also, the call in [8], in [10], in experiment [11], in experiment [13], in [14] and in experiment [15] was inactive. The values for the inhibition in experiment [5] and in [12] were 100% (active) and 35.1% (active), respectively. In addition, the activation in experiment [9] is 55% (active).

With `CC(Oc1ccc(Cl)cc1)C(=O)NNC(=S)NC(=O)c1ccco1` (stereo not given), the activation was 192% (active) in experiment [1], 104% (active) in [11] and 29.1% (active) in experiment [14]. Moreover, the outcome in experiment [2], in [3], in experiment [4], in experiment [5], in [6] and in experiment [7] was inactive. The molecule was called inactive in [8], in experiment [9], in experiment [10], in experiment [12], in experiment [13] and in experiment [15].

Regarding `COC(=O)C1=NN(C(=O)c2ccc(C)cc2)C(O)(c2ccc(Cl)cc2)C1` (stereo not given), the activation is 160% (active) in experiment [1], 315% (active) in experiment [9], 96.9% (active) in [11] and 67.6% (active) in [14]. The outcome in experiment [2], in [3], in experiment [4], in experiment [5], in experiment [6] and in experiment [7] was inactive. For the same molecule, the call in experiment [8], in experiment [10], in experiment [12], in [13] and in experiment [15] was inactive.

On to `Cc1ccccc1C(=O)Nc1c(C(=O)N(CCN(C)C)Cc2ccco2)oc2ccccc12`, for which the activation in experiment [1] is 84% (active); in [9], 33.5% (active). The outcome in experiment [2], in [3], in experiment [4], in [5], in [6] and in [7] was inactive. Moreover, the molecule was classed as inactive in experiment [8], in [10], in [11], in [12], in experiment [13] and in experiment [14]. The result in [15] was inactive.

With `CCn1c(SCC(=O)c2cc(C)n(CC3CCCO3)c2C)nc2ccccc21` (stereo not given), the outcome in [1], in experiment [2], in [3], in [4], in [6] and in experiment [7] was inactive. The call in experiment [8], in experiment [10], in [11], in experiment [12], in experiment [13] and in experiment [14] was inactive. In addition, the result in experiment [15] was inactive. Besides, the inhibition in experiment [5] was 69% (active). In addition, the activation in experiment [9] is 65% (active).

Consider `CCOC(=O)C1(CC2CC2)CCN(Cc2cn[nH]c2-c2ccccc2)CC1`, for which the outcome in [1], in experiment [2], in experiment [3], in experiment [4], in [7] and in experiment [8] was inactive. In addition, the result in experiment [10], in experiment [11], in experiment [13], in [14] and in experiment [15] was inactive. The inhibition was 97% (active) in [5], 47% (active) in [6] and 35.9% (active) in [12]. Moreover, the activation in [9] was 91% (active).

`COc1cccc(CC2(CO)CCCN(Cc3ccccc3-c3ccco3)C2)c1` (stereo not given): the result in experiment [1], in experiment [2], in experiment [3], in experiment [4], in experiment [5] and in experiment [7] was inactive. Further, the result in [8], in experiment [10], in experiment [11], in [12], in experiment [13] and in experiment [14] was inactive. The outcome in experiment [15] was inactive. For the same molecule, in experiment [6], the inhibition was 42% (active). Moreover, the activation in experiment [9] is 47% (active).

Turning to `OC1(c2ccccc2)CN(c2ccccc2)C2=[N+]1CCS2` (stereo not given), the outcome in experiment [1], in [2], in experiment [3], in experiment [4], in [6] and in experiment [7] was inactive. The molecule was called inactive in experiment [8], in experiment [10], in experiment [11], in experiment [12], in experiment [13] and in experiment [14]. The outcome in experiment [15] was inactive. In experiment [5], the inhibition was 89% (active). In experiment [9], the activation is 34% (active).

With `CCCCC(c1nnnn1CC1CCCO1)N1CCN(Cc2ccccc2)CC1` (stereo not given), the outcome in experiment [1], in [2], in [3], in experiment [4], in experiment [6] and in [7] was inactive. The call in experiment [8], in experiment [10], in experiment [11], in experiment [12], in [13] and in [14] was inactive. Besides, the result in experiment [15] was inactive. In addition, the inhibition in [5] is 84% (active). Also, in experiment [9], the activation was 64.5% (active).

For `Cc1ccccc1Nc1nc(NCc2ccco2)c2ccccc2n1`, the result in experiment [1], in experiment [2], in experiment [3], in experiment [4], in experiment [5] and in experiment [7] was inactive. Further, the outcome in experiment [9], in experiment [10], in experiment [11], in experiment [13], in experiment [14] and in experiment [15] was inactive. Further, the inhibition in [6] was 41% (active); in [8] it was 43.5% (active); in experiment [12], 36.9% (active).

Regarding `C/C(=N/NC(=O)c1ccc(Cn2cccn2)o1)c1cccc(NC(=O)c2ccncc2)c1`, the figures for the activation in experiment [1], in experiment [9] and in [11] were 100% (active), 49% (active) and 11.3% (active), respectively. The result in [2], in experiment [3], in experiment [4], in experiment [6], in experiment [7] and in experiment [8] was inactive. Besides, the result in experiment [10], in experiment [12], in experiment [13], in [14] and in [15] was inactive. Moreover, in experiment [5], the inhibition was 97% (active).

As for `COc1ccccc1NS(=O)(=O)c1cccc(C(=O)NC2CCN(Cc3ccccc3)CC2)c1`, the activation is 90% (active) in experiment [1] and 38.5% (active) in experiment [9]. The result in experiment [2], in experiment [3], in experiment [4], in experiment [5], in experiment [7] and in experiment [8] was inactive. Further, the outcome in experiment [10], in experiment [11], in [12], in experiment [13], in experiment [14] and in [15] was inactive. Moreover, the inhibition in [6] was 72% (active).

With `CN(C)CCN(C(=O)C1CCCCC1)c1nc2cc3c(cc2s1)OCO3`, the outcome in experiment [1], in [2], in [3], in experiment [4], in experiment [6] and in experiment [7] was inactive. Moreover, the molecule was classed as inactive in experiment [8], in experiment [9], in experiment [10], in [11], in experiment [12] and in experiment [13]. Further, the outcome in experiment [14] and in experiment [15] was inactive. In addition, the inhibition in experiment [5] was 75% (active).

For the molecule `CN(C)C(CNC(=O)c1ccc(C(F)(F)F)cc1)c1ccco1` (stereo not given), the figures for the activation in experiment [1] and in experiment [9] were 55% (active) and 28.5% (active), respectively. In addition, the outcome in [2], in experiment [3], in experiment [4], in [7], in experiment [8] and in [10] was inactive. In addition, the outcome in [11], in experiment [12], in [13], in experiment [14] and in [15] was inactive. For the same molecule, the inhibition in [5] was 96% (active); in experiment [6], 92% (active).

For `CN(C)C(CNC(=O)c1cc2ccccc2oc1=O)c1ccccc1` (stereo not given), the activation in [1] was 65% (active). Also, the result in experiment [2], in [3], in experiment [4], in experiment [5], in experiment [7] and in experiment [8] was inactive. Moreover, the molecule was classed as inactive in experiment [9], in experiment [10], in [11], in experiment [12], in experiment [13] and in [14]. Also, in experiment [15], the result was inactive. In addition, the inhibition in experiment [6] is 76% (active).

One may read the inhibition as the relative decrease from the control value, in per cent.
